# TbPYK inhibitor: blocks Trypanosoma brucei pyruvate kinase | Q57TT1 | TbPYK enzyme, Kinase-Glo Plus ATP luminescence, 45 min | Potency, µM (titrated, usually from 76.8 µM), for the others: at the top dose activity, negative = inhibition, usual class: inhibitors | hit rate 0.12% among 410,000 | AID 624173; also: nearly all actives have a fitted effect of over 50% in size
#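 Luminescent Kinase-Glo Plus end-point after 45 min room-temperature reaction of T. brucei pyruvate kinase started with 130 uM ADP (final). Buffer TEA 50 mM pH 7.2 with KCl, MgCl2, BSA, Tween-20; titration-based qHTS with fitted concentration-effect curves.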
# RE007 growth inh: less growth of the S. pombe RE007 Vpr strain; S. pombe RE007 Vpr strain, BacTiter-Glo ATP luminescence, 24 h; hit rate 0.21% among 360,000; Potency, µM (top dose mostly 92.2 µM), inactives show at the top dose activity change, negative = less growth, hits mostly inhibitors; active = well fitted falling curve with a large enough effect; inconclusive = small, poorly fitted or top-dose-only effect; inactive = no such curve, though single readings can be large or run the other way; also: nearly all actives have a fitted effect of over 50% in size
#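 Fission yeast strain RE007, carrying one chromosomally integrated HIV-1 vpr copy, was seeded at OD 0.01 in PMG+AL medium with 23 nL pinned compound. After 24 h at 30 °C and 99% humidity, viability was read by BacTiter-Glo luminescence.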
# LmPK inhibitor: inhibitors of Leishmania mexicana pyruvate kinase; Q27686; purified LmPK, Kinase-Glo ATP luminescence, 1 h; Potency, µM (doses to about 57.5 µM), for inactives: at the highest dose activity change, negative = inhibition, actives largely listed as inhibitors; hit rate 0.37% among 290,000; AID 1721
#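 Kinase-Glo luminescence read after 1 h RT reaction of 0.1 nM LmPK with 0.5 mM PEP and 0.1 mM ADP. Activity scaled between uninhibited and enzyme-free controls.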
# Giardia FBPA inh: inhibitors of Giardia lamblia fructose-1,6-bisphosphate aldolase; AID 2451; A8B2U2; Potency, µM (top dose mostly 59.6 µM), without a hit: at the highest dose activity, negative = inhibition, usual class: inhibitors; purified Giardia FBPA; hit rate 0.71% among 290,000; also: nearly all actives have a fitted effect of over 55% in size
# Target sequence (A8B2U2 whole entry, looked up): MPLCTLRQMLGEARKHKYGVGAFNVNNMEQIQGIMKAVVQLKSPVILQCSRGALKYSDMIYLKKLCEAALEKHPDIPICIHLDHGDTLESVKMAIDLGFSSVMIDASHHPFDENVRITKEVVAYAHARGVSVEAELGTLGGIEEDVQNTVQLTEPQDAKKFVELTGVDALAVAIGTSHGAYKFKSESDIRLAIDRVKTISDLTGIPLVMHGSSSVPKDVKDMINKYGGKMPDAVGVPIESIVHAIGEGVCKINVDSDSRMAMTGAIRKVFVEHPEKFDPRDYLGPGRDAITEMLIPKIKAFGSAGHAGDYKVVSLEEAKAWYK
#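 40 nM FBPA preincubated 10 min at RT with compound (up to 57.5 uM final), then substrate plus GAPDH/TPI/NAD/arsenate coupling and diaphorase/resazurin added. Fluorescence read after 20 min at RT, 525/598 nm.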
# Sm TGR block: inhibitors of Schistosoma mansoni thioredoxin glutathione reductase | purified TGR, DTNB reduction, TNB absorbance 405 nm | Potency, µM (top dose mostly 114 µM), for the others: top-dose activity change, negative = inhibition, usual class: inhibitors | hit rate 3% among 360,000 | AID 485364; also: nearly all actives have a fitted effect of over 60% in size
#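 Kinetic colorimetric format: TGR-catalysed, NADPH-driven DTNB reduction monitored via TNB absorbance. Enzyme dispensed at 20 nM; compound exposure 15 min at room temperature before reaction start.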
# The depositor's hits bear a star; ? = inconclusive; / = no result shown; [ ] = dose if it differs, or a comment. The list is not random: actives were taken first. Their share in the collection is about 3.3%. Unless noted, calls follow the shape of the dose curve; as a rule, active = well fitted curve in the direction sought with a large enough effect; inconclusive = small, poorly fitted or top-dose-only effect, or another doubt; inactive = no such curve, though single readings can be large; an effect the other way counts as inactive or inconclusive. % is scaled to controls: 0 for no effect and ±100 for the full control effect; potency is read from the fitted curve at half-maximal effect.
SMILES,TbPYK inhibitor,RE007 growth inh,LmPK inhibitor,Giardia FBPA inh,Sm TGR block
CCOc1ccc(NC(=O)c2c(NCc3cccnc3)sc3c2CCC(C)C3)cc1 (configuration not stated),14µM*,/,/,/,-34%
CCCCCCCOC(=O)C1=C(C)Nc2ncnn2C1c1cccs1 (configuration not stated),-2%,-8%,5%,0%,5%
CCOc1ccc2nc(/N=C/c3c(C)[nH]n(-c4ccccc4)c3=O)sc2c1,-20%,?,-20%,10%,-10%
CCC1Oc2ccccc2N(CC(=O)NCCCN2CCN(c3ccc(OC)cc3)CC2)C1=O (configuration not stated),-3%,-11%,-1%,10%,-9%
O=C1OC(Nc2ccc3c(c2)OCO3)c2ccccc21 (configuration not stated),?,-5%,-9%,-12%,8.9µM*
COc1ccc(C(=O)/C=C/c2cc(C(=O)O)cc3c2OCOC3)c(O)c1,-5%,-16%,12%,-2%,?
O=C(CC1Oc2ccccc2NC1=O)NC1CC1 (configuration not stated),/,/,3%,2%,79µM*
CCc1ccc(NC(=O)CC2C(=O)N(c3cccc(OC)c3)C(=O)N2Cc2ccco2)cc1 (configuration not stated),2%,/,/,/,40µM*
CCOC(=O)N1CCC(Nc2c(-c3ccccc3)c(=O)c2=O)CC1,5%,-14%,-2%,1%,45µM*
Cc1ccccc1/C=N/Nc1nc2ccccc2[nH]1,2%,-27%,2%,-14%,-3%
COc1ccc(NC(=O)CCNS(=O)(=O)c2ccccc2F)cc1S(=O)(=O)N1CCOCC1,-4%,-1%,/,/,/
O=[N+]([O-])c1ccc(Sc2nnnn2-c2ccccc2)nc1,-3%,?,5%,0%,14µM*
Cn1c(=O)[nH]c(=O)c2c1nc(Br)n2C/C=N/NC(=O)c1ccccc1,0%,-18%,0%,1%,-9%
COc1ccccc1NC(=O)N1CCC(c2nc3ccccc3o2)CC1,1%,9%,17%,3%,9%
CCOC(=O)c1ccc(Nc2c(-c3ccc(OC)cc3)nc3nc[nH]n23)cc1,-13%,/,/,/,8%
CCC(=O)OCCNc1cc(SCCC(=O)OC)c2nonc2c1[N+](=O)[O-],43%,-11%,2%,?,6.3µM*
Cc1ccc(CNC(=O)[C@H]2C[C@@H]2[C@H](NP(=O)(c2ccccc2)c2ccccc2)c2ccccc2)o1,-2%,-11%,2%,1%,50µM*
C=CCN=C1NN=C(c2ccc3c(c2)OCCO3)CS1,-15%,0%,10µM*,-24%,-14%
Cc1cccc(/C(N)=N/OC(=O)c2cccs2)c1,?,?,13µM*,-6%,3%
O=C1NC(=O)C(=Cc2cccs2)C(=O)N1,?,9%,/,/,/
COc1ccc(CCNC(=O)c2nc(-c3cccs3)no2)cc1OC,-9%,-17%,1%,-4%,9%
Cc1cc(C)[n+](CCCC[n+]2c(C)cc(C)cc2C)c(C)c1,-12%,-6%,/,/,-1%
CC1(OC(=O)c2ccc(Cl)nc2)C(=O)C=C2C=C3CCCN3C=C2C1=O (configuration not stated),-3%,-13%,-2%[11.5 µM],?,35µM*
CN(C)S(=O)(=O)c1cccc2c1C(=O)c1ccccc1C2=O,1%,-9%,-2%,?,25µM*
N#C/C(=C\c1ccc(O)c(O)c1)C(=O)c1ccc(O)c(O)c1,?,0%[18.4 µM],/,-28%,-24%
SMILES,TbPYK inhibitor,RE007 growth inh,LmPK inhibitor,Giardia FBPA inh,Sm TGR block
COc1ccc(C(=O)CN2CCN(c3ccc(Cl)cc3)CC2)cc1OC,-7%,5%,-4%,?,35µM*
CCOc1ccccc1-c1nnc(SCC(=O)NC2(C#N)CCCC2)o1,-4%,-1%,/,/,-7%
O=C(Nc1ccc2oc(-c3cccnc3)nc2c1)c1cccnc1,2%,4%,6%,-19%,-22%
COc1cc(NC(=O)C2CC(=O)NC3=C2C(=O)CC(C)(C)C3)c(OC)cc1Cl (configuration not stated),6%,12%,9%,7%,-15%
COCCCN(C(=O)c1ccco1)c1nc(-c2cc(OC)ccc2OC)cs1,4%,11%,6%,-12%,89µM*
COc1ccc(Cl)cc1NC(=S)NCc1cccnc1,-6%,-9%,5%,2%,13µM*
CCOC(=O)[C@]12Cc3cc(OC)c(OC)cc3[C@H]1N(Cc1ccccc1)C(=O)c1ccccc12,-6%,6%,/,/,/
COc1ccc(-c2ccc(CCC(=O)O)n2-c2ccccc2OC)cc1,-25%,9%,-4%,7%,11µM*
COc1ccc(C2=NN(C(=O)CCC(=O)O)C(c3ccc(Br)cc3)C2)cc1 (configuration not stated),-14%,5%,4%,10%,?
CCCNC(=O)Nc1ccc2c(c1)OC[C@H](C)N(C(=O)C1CCCCC1)C[C@@H](C)[C@H](OC)CN(C)C2=O,/,-2%,/,/,/
CC(=O)C1=NOC2C(=O)N(c3ccc(Cl)cc3)C(=O)C12 (configuration not stated),-18%,-5%,-1%,-3%,3.5µM*
CCn1cnc2c(NCCc3cccnc3)nc(C#N)nc21,2%,/,/,/,50µM*
CCc1[nH]c(=S)c(C#N)c2c1CCCC2,16µM*,55%,17%,0%,-20%
CC(C)=C(NC(=O)c1ccccc1)C(=O)NCCc1nc2ccccc2[nH]1,-2%,2%,-4%,/,-3%
Cc1ccc(S(=O)(=O)C(CNC(=O)C(=O)NCCc2ccccc2)c2ccco2)cc1 (configuration not stated),-1%,/,/,/,45µM*
CC1=C(C(=O)N2CCOCC2)CC(CC(=O)NCCN2CCOCC2)C(=O)N1Cc1ccc(C(C)(C)C)cc1 (configuration not stated),-4%,3%,/,/,/
COC(=O)c1nnn(-c2cccc(C)c2)c1C(=O)OC,3%,/,/,/,-3%
C=CCn1c(O)c(C=NCCN2CCNCC2)c(=O)[nH]c1=O,-5%,18%,-17%,-1%,0%
C/C=C(/C)C(=O)Nc1cccc(C2=NOC3(C2)C[C@H](C(N)=O)N(C(=O)Cc2ccc([N+](=O)[O-])cc2)C3)c1 (some centres not stated),1%,-7%,-5%,-1%,2%
COc1ccc(NC(=O)CN(C)CC(=O)Nc2sc3c(c2C(N)=O)CCC3)cc1,-10%,-3%,/,/,50µM*

# Screening results from PubChem.
